Values joined by “and” are separate entries in the source; they are usually repeats but may differ in a detail not shown here. Identical values can stand only once. Results filed as inconclusive are left out. Some structures have more than one record in an assay (separate samples or runs), and their calls can disagree. Active and inactive are the calls of the source. Unless noted, calls follow the shape of the dose curve; as a rule, active = well fitted curve in the direction sought with a large enough effect; inconclusive = small, poorly fitted or top-dose-only effect, or another doubt; inactive = no such curve, though single readings can be large; an effect the other way counts as inactive or inconclusive.
Legend:
[1] = tested on: Zika virus NS2B-NS3 protease; assay: Primary screen GU AMC qHTS for Zika virus inhibitors (AID 1347154);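 also: 0% = no-inhibitor control and -100% = no-enzyme control; nearly all actives have a fitted effect of over 70% in size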
Outline: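 Unlinked Zika NS2B hydrophilic domain/NS3 protease domain noncovalent complex (25 nM final) in 10 mM Tris-HCl pH 8.0, 0.01% Tween 20, with AMC peptide substrate. Fluorescence (ex 340, em 450 nm) change over 15 min, room temperature; percent inhibition fitted to 4-parameter Hill equation.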

[2] = Primary qHTS for small molecule stabilizers of the endoplasmic reticulum resident proteome: Secreted ER Calcium Modulated Protein (SERCaMP) assay (AID 1508630); also: % is scaled to controls: 0 for no effect and ±100 for the full control effect
Outline: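 The SH-SY5Y reporter protocol was run at 3 concentrations up to 38.3 uM (primary) or 11 concentrations (follow-up): 16 h compound, 100 nM thapsigargin for 4 h, then extracellular luciferase luminescence.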

[3] = target: Cytochrome P450 1A2 (Homo sapiens) (UniProt P05177); assay: p450-cyp1a2 (AID 410; calls by dose curve; also: potency is read from the fitted curve at half-maximal effect;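 as to activity change, negative = inhibition: -100% = full effect of reference inhibitor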)
Sequence of Cytochrome P450 1A2 (Homo sapiens) (P05177 whole entry, looked up): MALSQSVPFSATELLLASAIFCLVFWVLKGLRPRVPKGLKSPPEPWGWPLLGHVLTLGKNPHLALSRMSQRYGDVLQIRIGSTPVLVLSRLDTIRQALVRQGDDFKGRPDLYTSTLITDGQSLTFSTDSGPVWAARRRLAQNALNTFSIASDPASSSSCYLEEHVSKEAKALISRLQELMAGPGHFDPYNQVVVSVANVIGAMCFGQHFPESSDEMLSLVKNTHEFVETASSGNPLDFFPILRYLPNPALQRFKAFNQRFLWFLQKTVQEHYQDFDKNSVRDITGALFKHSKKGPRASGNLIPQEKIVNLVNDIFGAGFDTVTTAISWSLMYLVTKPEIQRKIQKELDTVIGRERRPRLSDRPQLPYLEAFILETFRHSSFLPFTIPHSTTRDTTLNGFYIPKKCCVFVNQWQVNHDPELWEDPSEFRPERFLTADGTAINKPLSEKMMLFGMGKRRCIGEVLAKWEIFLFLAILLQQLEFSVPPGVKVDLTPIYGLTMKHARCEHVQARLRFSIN
Outline: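 Luminescent demethylation readout: Luciferin-ME (100uM, equal to Km) turned over by 20nM CYP1A2 for 60 min at room temperature after NADPH regeneration addition, following 10 min compound preincubation. Normalization used 57 uM furafylline as full inhibition.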

[4] = target: Glucocorticoid receptor (Homo sapiens) (UniProt P04150); assay: GR-GFP Redistribution (AID 450;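 active = compounds whose dose series gives a full or clear partial fitted curve of increased nuclear translocation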; also: potency is read from the fitted curve at half-maximal effect); conditions: U2OS GR-GFP nuclear translocation, laser cytometry, 2 h
Sequence of Glucocorticoid receptor (Homo sapiens) (P04150 whole entry, looked up, the tested form may be a part): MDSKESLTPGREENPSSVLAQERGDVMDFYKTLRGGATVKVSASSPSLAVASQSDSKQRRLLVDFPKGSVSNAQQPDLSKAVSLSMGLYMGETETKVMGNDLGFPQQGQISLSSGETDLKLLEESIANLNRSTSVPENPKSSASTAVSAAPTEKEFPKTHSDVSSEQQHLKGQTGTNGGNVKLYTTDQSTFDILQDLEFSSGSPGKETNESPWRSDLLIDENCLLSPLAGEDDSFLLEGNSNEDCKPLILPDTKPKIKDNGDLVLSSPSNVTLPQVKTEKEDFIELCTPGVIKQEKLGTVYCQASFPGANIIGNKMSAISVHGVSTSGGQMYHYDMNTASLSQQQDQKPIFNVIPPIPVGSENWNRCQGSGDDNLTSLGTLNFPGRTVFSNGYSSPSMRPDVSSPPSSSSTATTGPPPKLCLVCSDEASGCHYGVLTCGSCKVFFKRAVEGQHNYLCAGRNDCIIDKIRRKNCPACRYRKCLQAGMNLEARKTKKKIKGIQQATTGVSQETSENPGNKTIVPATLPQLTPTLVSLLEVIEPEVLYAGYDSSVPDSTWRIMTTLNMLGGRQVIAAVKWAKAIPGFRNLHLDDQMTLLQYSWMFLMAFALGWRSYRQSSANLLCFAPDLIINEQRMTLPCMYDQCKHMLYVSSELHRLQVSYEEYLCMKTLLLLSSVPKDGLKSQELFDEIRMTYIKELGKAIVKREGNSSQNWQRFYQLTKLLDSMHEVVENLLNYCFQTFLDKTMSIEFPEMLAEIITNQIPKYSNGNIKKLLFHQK

[5] = target: Glucocorticoid receptor (Homo sapiens) (UniProt P04150); assay: GR-EFC Redistribution (AID 451; calls by dose curve; also: potency is read from the fitted curve at half-maximal effect); conditions: CHO-K1 GR-EFC translocation, beta-gal luminescence, 2 h
Outline: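 CHO-K1 cells stably expressing nuclear-localized β-gal enzyme acceptor and GR fused C-terminally to the enzyme donor fragment; ligand-driven nuclear translocation restores β-gal by complementation. Compounds titrated up to 46 uM final, 2 h at 37 °C; luminescence read.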

[6] = target: Mitogen-activated protein kinase 10 (Mus musculus) (UniProt Q61831); assay: JNK3 AlphaScreen Assay (AID 530; active = well fitted curve in either direction with a large enough effect, not every such curve was filed as active;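 also: kinase came from lysate of stimulated human HepG2 cells; signal reports phosphorylation of biotinylated GST-cJun 1-79 at Ser73 with 10 µM ATP; % is scaled to controls: 0 for no effect and ±100 for the full control effect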)
Outline: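 Phosphorylation of biotinylated GST-cJun(1-79) at Ser73 is measured by AlphaScreen proximity luminescence. Enzyme is JNK3 in HepG2 lysates activated with interleukin-1beta and tumor necrosis factor alpha; ATP is 10 uM final.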

[7] = target: Cytochrome P450 2C19 (Homo sapiens) (UniProt P33261); assay: qHTS Assay for Inhibitors and Substrates of Cytochrome P450 2C19 (AID 899); also: potency is read from the fitted curve at half-maximal effect; nearly all actives have a fitted effect of over 60% in size
Outline: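 NADPH-dependent conversion of Luciferin-H EGE (10uM, at KM) by 5nM enzyme in 50mM KPO4, 60 min at 37C following 10 min compound preincubation. Stopped with luciferin detection buffer; luminescence read after 20 min.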

[8] = qHTS Assay for Lipid Storage Modulators (AID 1519; calls by dose curve); conditions: Drosophila S3 cells, BODIPY lipid droplet/cell ratio, laser cytometry, cells loaded with oleic acid
Outline: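 Cells seeded at 5,000 per well were treated with compounds over a concentration series and loaded with oleic acid (400 uM, as added). Lipid droplet fluorescence (488 nm excitation, 500-530 nm channel) was read by laser-scanning cytometry and normalized to 20 uM Triacsin C.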

[9] = target: DNA dC->dU-editing enzyme APOBEC-3G (Homo sapiens) (UniProt Q9HC16); assay: qHTS for inhibitors of Vif-A3G interactions: Validation (AID 588379); also: 0% is about no effect
Sequence of DNA dC->dU-editing enzyme APOBEC-3G (Homo sapiens) (Q9HC16 whole entry, looked up): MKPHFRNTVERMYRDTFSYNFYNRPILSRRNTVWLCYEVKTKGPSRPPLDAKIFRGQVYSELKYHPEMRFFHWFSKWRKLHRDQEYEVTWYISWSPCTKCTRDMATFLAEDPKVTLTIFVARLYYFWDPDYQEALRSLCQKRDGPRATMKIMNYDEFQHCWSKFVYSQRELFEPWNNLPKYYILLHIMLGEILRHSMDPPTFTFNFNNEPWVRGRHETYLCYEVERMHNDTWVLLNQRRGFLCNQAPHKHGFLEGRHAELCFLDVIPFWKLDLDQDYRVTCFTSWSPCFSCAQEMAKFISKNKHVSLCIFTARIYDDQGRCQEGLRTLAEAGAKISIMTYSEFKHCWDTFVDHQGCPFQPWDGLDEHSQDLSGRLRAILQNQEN
Outline: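 Yellow fluorescence (Ex 488, Em 500-530) of Vif-coexpressing HeLa A3G-eYFP cells, scanned by Acumen cytometer, reports blocked A3G degradation. Cells plated at 700/well overnight at 37 deg C before compound addition, then a further overnight compound incubation at 37 deg C.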

[10] = target: Rap guanine nucleotide exchange factor 3 (Homo sapiens) (UniProt O95398); assay: Confirmatory qHTS for antagonist of cAMP-regulated guanine nucleotide exchange factor 3 (EPAC1) (AID 1645880);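 also: plate controls were DMSO only for no effect and full effect of the ATA control for full effect; nearly all actives have a fitted effect of over 55% in size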
Outline: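 Released BODIPY-GDP fluoresces less than Rap1-bound BODIPY-GDP; the signal is followed at 480/540 nm at 5-min intervals over 30 min, after 5 min at room temperature. Reactions contain 100 nM EPAC1, 250 nM RAP1B-BODIPY-GDP and 50 uM GDP; results are normalized to ATA and DMSO.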

[11] = target: Rap guanine nucleotide exchange factor 3 (Homo sapiens) (UniProt O95398); assay: Confirmatory qHTS for agonist of cAMP-regulated guanine nucleotide exchange factor 3 (EPAC1) (AID 1645881);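 also: EPAC1 catalysed release of BODIPY-GDP from Rap1B seen as fluorescence loss; 100% = effect of cAMP agonist control; nearly all actives have a fitted effect of over 75% in size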
[12] = target: Rap guanine nucleotide exchange factor 4 (Homo sapiens) (UniProt Q8WZA2); assay: Confirmatory qHTS for agonist of cAMP-regulated guanine nucleotide exchange factor 4 (EPAC2) (AID 1645884);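 also: nucleotide exchange releases bodipy-GDP from Rap1 and this lowers its fluorescence; % is scaled to controls: 0 for no effect and ±100 for the full control effect; nearly all actives have a fitted effect of over 65% in size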
[13] = AP1 Signaling Pathway (AID 357; active = well fitted curve in either direction with a large enough effect, not every such curve was filed as active;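 also: ME-180 reporter cells stimulated with EGF at its EC50 level; % is scaled to controls: 0 for no effect and ±100 for the full control effect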); conditions: ME-180 AP-1-bla reporter, EGF-induced, beta-lactamase ratio, 5 h
Outline: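 Cells are seeded overnight, exposed to compound titrations and an EC50 level of EGF for 5 hours at 37 °C, then loaded with CCF4 dye for 2.5 hours. Beta-lactamase activity under the AP-1 element is read as a blue/green ratio.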

[14] = NFAT Signaling Pathway (AID 444; active = well fitted curve in either direction with a large enough effect, not every such curve was filed as active;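 also: carbachol stimulus at about its EC50 of 1 µM final; % is scaled to controls: 0 for no effect and ±100 for the full control effect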); conditions: Jurkat NFAT-bla M1, carbachol, beta-lactamase ratio, 5 h
Outline: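 Jurkat cells carrying an NFAT-driven β-lactamase reporter and co-transfected muscarinic M1 receptor were treated with compound plus carbachol (1 uM final, an EC50 level) for 5 h at 37 °C. CCF4 loading followed for 1 h at RT; 460/530 nm ratio gave %activity.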

[15] = Stat Signaling Pathway (AID 446; active = well fitted curve in either direction with a large enough effect, not every such curve was filed as active); conditions: ME-180 (cervical carcinoma) SIE beta-lactamase reporter, IL-6 stimulated, 5 h
Outline: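 Overnight-plated ME-180 cells bearing a STAT Inducible Element beta-lactamase reporter; 5 h co-exposure to compound and 40 pM IL-6; values normalized to 300 pM IL-6 and 125 nM JAK inhibitor controls.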

[16] = target: 3',5'-cyclic-AMP phosphodiesterase 4B (Homo sapiens) (UniProt Q07343); assay: qHTS Assay for Inhibitors of PDE-IV (AID 607; active = well fitted activation curve with a large enough effect in the main read-out, with a control signal flat, not every such curve was filed as active; also: % of control where 0% means no effect)
Sequence of 3',5'-cyclic-AMP phosphodiesterase 4B (Homo sapiens) (Q07343 whole entry, looked up): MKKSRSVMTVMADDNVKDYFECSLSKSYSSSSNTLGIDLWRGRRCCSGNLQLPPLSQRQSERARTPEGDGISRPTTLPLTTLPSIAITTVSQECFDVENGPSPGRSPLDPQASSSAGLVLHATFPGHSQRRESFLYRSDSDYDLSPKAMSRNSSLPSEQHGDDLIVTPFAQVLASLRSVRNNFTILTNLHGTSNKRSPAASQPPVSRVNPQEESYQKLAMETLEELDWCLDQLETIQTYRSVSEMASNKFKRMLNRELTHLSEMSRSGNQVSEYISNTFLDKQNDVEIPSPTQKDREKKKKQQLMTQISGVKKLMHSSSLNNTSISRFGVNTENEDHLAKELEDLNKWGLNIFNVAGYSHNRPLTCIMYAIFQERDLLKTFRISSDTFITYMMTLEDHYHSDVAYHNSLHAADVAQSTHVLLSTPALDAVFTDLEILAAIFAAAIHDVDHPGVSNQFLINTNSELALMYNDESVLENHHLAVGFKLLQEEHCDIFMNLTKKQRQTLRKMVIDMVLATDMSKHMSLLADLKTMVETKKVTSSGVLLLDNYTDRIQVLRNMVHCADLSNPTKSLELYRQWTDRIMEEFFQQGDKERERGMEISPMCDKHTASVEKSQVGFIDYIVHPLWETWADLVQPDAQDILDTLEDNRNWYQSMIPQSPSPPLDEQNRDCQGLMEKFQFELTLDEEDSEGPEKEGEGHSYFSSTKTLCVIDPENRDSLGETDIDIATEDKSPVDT
Outline: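 Live HEK293 cells with a modified cyclic nucleotide-gated (CNG) channel report intracellular cAMP via membrane-potential dye fluorescence (ex 535/em 590 nm). Endogenous PDE-IV was targeted. Compounds were tested at up to 22.9 uM final; RO 20-1724 100 uM served as control.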

[17] = target: Guanine nucleotide-binding protein G(i) subunit alpha-1 (Homo sapiens) (UniProt P63096); assay: qHTS Assay for Inhibitors of RGS12 GoLoco Motif Activity (Green Fluorophore) (AID 879);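 also: 0% = labeled peptide with Gαi1 and full inhibition = labeled peptide alone without protein; negative values mean loss of peptide binding seen as reduced polarization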
Outline: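 A drop in FITC polarization marked displacement of the FITC-tagged RGS12 GoLoco peptide (10 nM) from Gαi1 (50 nM). Compounds were incubated 10 min at room temperature in Tris pH 7.5 buffer containing 150 mM NaCl, 0.1 mM GDP and 0.05% NP40; unlabeled peptide titration served as control.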

[18] = target: Muscarinic acetylcholine receptor M1 (Rattus norvegicus) (UniProt P08482); assay: qHTS Assay for Antagonists of Acetylcholine Muscarinic M1 Receptor: Measurement of IP-One Response (AID 944); also: nearly all actives have a fitted effect of over 75% in size
Sequence of Muscarinic acetylcholine receptor M1 (Rattus norvegicus) (P08482 whole entry, looked up): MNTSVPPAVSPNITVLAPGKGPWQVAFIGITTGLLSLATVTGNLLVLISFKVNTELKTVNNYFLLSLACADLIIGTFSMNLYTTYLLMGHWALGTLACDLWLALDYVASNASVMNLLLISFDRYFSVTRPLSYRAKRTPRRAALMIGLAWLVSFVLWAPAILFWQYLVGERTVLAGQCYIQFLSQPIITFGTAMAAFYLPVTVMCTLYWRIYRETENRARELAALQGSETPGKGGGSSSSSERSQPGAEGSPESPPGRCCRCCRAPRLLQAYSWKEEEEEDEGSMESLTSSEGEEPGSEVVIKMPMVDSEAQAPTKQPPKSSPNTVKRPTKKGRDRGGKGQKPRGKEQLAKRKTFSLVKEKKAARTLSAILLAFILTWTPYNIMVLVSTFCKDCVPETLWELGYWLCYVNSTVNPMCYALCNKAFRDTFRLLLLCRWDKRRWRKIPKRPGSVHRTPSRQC
Outline: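 IP1 accumulation measured via TR-FRET between d2-IP1 and Eu-cryptate anti-IP1 antibody after carbachol (200 nM, EC80) stimulation for 30 min; rat M1-transfected CHO cells received compound 10 min before agonist.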

[19] = target: Pyruvate kinase (Leishmania mexicana) (UniProt Q27686); assay: qHTS Validation Assay for Inhibitors of Leishmania Mexicana Pyruvate Kinase (AID 945);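 also: 0% = DMSO only neutral control wells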
Outline: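 Luminescent ATP detection (PKLight) after a 1 h room-temperature reaction of 0.2 nM LmPYK E451W mutant with 0.5 mM PEP and 0.1 mM ADP at pH 7.2. Activity is normalized to DMSO-only control wells.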

[20] = target: Pyruvate kinase PKM (Homo sapiens) (UniProt P14618); assay: qHTS Assay for Activators of Human Muscle Pyruvate Kinase (AID 954; active = well fitted curve in the direction sought with a large enough effect, not every such curve was filed as active;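 also: 0% = uninhibited enzyme and -100% = no enzyme or full thiadiazolimine inhibition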)
Sequence of Pyruvate kinase PKM (Homo sapiens) (P14618 whole entry, looked up): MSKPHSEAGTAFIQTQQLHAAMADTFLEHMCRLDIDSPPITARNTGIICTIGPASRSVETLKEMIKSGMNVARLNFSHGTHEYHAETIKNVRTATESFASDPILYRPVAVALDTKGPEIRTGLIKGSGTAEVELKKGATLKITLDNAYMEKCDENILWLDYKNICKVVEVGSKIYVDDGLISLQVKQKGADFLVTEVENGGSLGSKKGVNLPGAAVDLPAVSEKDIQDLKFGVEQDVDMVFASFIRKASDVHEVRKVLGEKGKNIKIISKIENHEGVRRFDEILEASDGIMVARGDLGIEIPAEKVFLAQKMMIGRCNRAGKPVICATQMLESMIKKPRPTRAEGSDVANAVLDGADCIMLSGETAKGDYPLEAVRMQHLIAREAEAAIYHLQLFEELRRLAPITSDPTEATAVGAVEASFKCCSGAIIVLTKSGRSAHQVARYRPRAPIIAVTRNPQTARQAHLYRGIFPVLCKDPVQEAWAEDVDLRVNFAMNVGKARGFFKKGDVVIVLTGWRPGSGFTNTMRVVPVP
Outline: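 Screening used highly purified human pyruvate kinase M2 under submaximal activity, with PEP at its Km and ADP below Km. After an hour at room temperature, ATP was read by luciferase luminescence.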

[21] = target: Alpha-galactosidase A (Homo sapiens) (UniProt P06280); assay: Counterscreen for Glucocerebrosidase Inhibitors: qHTS Assay for Human alpha-Galactosidase at pH 4.5 (AID 992); also: 0% is about no effect
Outline: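 Each compound is preincubated briefly with 2 nM enzyme before substrate addition (80 uM); plates then sit 20 min at ambient temperature, are quenched with 1M NaOH/1M glycine, and read fluorometrically.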

[22] = target: alpha-glucosidase (Oryza sativa, rice) (UniProt Q653V4); assay: Counterscreen for Glucocerebrosidase Inhibitors: qHTS Assay for Rice alpha-Glucosidase at pH 5.0 (AID 997);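 also: 0% = full activity with enzyme and -100% = basal without enzyme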
Outline: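 Endpoint fluorogenic assay at pH 5.0: compounds (0.7 nM to 77 uM) titrated against 4 nM rice enzyme and 400 uM 4-MU-alpha-glucoside for 20 min at room temperature; NaOH/glycine stop, read ex 365/em 440 nm, Hill-fitted AC50.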

[23] = target: Ubiquitin carboxyl-terminal hydrolase 1 (Homo sapiens) (UniProt O94782); assay: Inhibitors of USP1/UAF1: Pilot qHTS (AID 504865);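 also: rhodamine fluorescence freed from ubiquitin-rhodamine substrate followed over time; top concentration of the series differs between compounds; % is scaled to controls: 0 for no effect and ±100 for the full control effect; nearly all actives have a fitted effect of over 35% in size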
Sequence of Ubiquitin carboxyl-terminal hydrolase 1 (Homo sapiens) (O94782 whole entry, looked up): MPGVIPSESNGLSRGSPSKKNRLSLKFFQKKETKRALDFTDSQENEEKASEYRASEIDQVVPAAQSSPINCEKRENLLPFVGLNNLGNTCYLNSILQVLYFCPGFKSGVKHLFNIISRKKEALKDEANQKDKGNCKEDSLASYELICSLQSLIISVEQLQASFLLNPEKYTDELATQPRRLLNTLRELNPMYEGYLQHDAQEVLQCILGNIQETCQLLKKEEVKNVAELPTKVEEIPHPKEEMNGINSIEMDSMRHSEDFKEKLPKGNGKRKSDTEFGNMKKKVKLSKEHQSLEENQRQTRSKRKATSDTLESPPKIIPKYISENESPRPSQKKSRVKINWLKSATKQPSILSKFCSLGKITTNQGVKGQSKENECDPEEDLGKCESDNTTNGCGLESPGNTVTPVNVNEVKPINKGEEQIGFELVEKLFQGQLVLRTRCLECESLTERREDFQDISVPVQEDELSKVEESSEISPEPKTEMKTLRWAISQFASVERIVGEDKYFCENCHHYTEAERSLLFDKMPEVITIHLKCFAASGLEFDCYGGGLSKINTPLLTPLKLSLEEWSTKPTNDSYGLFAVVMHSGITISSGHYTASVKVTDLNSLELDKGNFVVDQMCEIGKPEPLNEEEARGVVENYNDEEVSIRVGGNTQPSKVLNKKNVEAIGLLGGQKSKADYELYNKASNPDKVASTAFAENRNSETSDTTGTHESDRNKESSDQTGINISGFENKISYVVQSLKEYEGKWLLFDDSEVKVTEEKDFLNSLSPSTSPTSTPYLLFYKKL
Outline: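 In 50mM HEPES pH 7.8 containing 0.5mM EDTA, 1mM TCEP, 0.1 mg/ml BSA and 0.01% Tween-20, 1nM USP1/UAF1 is exposed to compound for 15 min, then Ub-Rho (150nM final) is added and fluorescence is read over time.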

[24] = target: Cytochrome P450 3A4 (Homo sapiens) (UniProt P08684); assay: qHTS Assay for Activators of Cytochrome P450 3A4 (AID 885); also: nearly all actives have a fitted effect of over 65% in size
Sequence of Cytochrome P450 3A4 (Homo sapiens) (P08684 whole entry, looked up): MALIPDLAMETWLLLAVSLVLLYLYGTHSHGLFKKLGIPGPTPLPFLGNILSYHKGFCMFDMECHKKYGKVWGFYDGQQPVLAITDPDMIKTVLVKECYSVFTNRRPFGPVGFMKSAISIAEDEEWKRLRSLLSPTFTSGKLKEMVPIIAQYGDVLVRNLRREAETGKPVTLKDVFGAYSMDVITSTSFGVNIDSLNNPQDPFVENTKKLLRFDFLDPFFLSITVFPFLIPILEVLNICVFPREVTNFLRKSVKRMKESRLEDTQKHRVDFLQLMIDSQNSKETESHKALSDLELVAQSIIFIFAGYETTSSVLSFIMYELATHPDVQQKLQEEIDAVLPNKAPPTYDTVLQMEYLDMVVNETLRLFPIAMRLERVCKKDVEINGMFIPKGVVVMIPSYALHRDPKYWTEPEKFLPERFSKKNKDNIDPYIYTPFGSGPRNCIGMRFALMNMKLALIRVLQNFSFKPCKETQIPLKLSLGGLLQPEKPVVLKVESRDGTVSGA
Outline: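 Using 20nM recombinant human CYP3A4 in potassium phosphate (200mM), substrate Luciferin-PPXE at 25uM, luminescent luciferin detection followed a 60-min RT NADPH reaction; data scaled to 57 uM ketoconazole.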

[25] = qHTS Assay for Identification of Small Molecule Agonists for Thrombopoietin (TPO) Signaling Pathway (AID 917); also: % is scaled to controls: 0 for no effect and ±100 for the full control effect
Outline: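 Cell-based luciferase reporter screen. Mouse Ba/F3 line stably expressing human TPO receptor; IL-3 removed overnight before plating. Co-treatment with compound and EC50 TPO (26 pM), 24 hrs at 37 C, then luminescence.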

[26] = target: Muscarinic acetylcholine receptor M1 (Rattus norvegicus) (UniProt P08482); assay: qHTS Assay for Antagonists of Acetylcholine Muscarinic M1 Receptor: Kinetic Measurement of Intracellular Calcium Response (AID 943);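 also: Fluo-4 calcium signal as peak divided by basal fluorescence over 4 min; nearly all actives have a fitted effect of over 75% in size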
Outline: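 Antagonism measured as reduction of carbachol-evoked (EC80, 100 nM final) calcium flux in rat M1-CHO cells after 10 min compound exposure. Fluo-4 signal read kinetically; ratio of maximal to basal fluorescence.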

[27] = measured here: cell count channel max response
[28] = measured here: lipid channel max response

CC(N)(C(=O)O)c1ccc(P(=O)(O)O)cc1 (stereo unspecified)
inactive: Potency [1] | Potency [2]

O=C(O)[C@H]1CCCN1
inactive: Potency [1] | Potency [2]

CCCCCCCC/C=C\CCCCCCCC(=O)OC[C@H](CO)OC(C)=O
inactive: activity change, negative = inhibition [1] 16.8% [at 6.83 µM] | activity change, negative = inhibition [2] -28% [at 3.88 µM]

c1ccc2[nH]c(NCCCc3cnc[nH]3)nc2c1
inactive: Potency [1] | Potency [2]

CCC(=O)N[C@@H]1Cc2ccccc2[C@@H](c2ccccc2)C1
28.8%: max response [8, 28]
active: Potency [3] 15.8 µM | Potency [7] 7.94 µM
inactive: Potency [4] > 46 µM | Potency [5] > 46 µM | Potency [6] | activity change, negative = inhibition ([8]; at 57.5 µM (top of the series)) 10.8% | Potency [9] | Potency [1] | Potency [2] | Potency [10] | outcome [11] | outcome [12]
13.4%: max response [8, 27]

O=C(NCCNC[C@@H](O)COc1ccc(O)cc1)N1CCOCC1
-12.6% and -5.19%: max response [8, 28]
inactive: activity change, negative = inhibition ([13]; at 17.2 µM (top of the series)) -7.17% | activity change, negative = inhibition ([13]; at 38 µM (top of the series)) -6.28% | Potency [3] | activity change, negative = inhibition ([14]; at 17.2 µM (top of the series)) -2.05% | activity change, negative = inhibition ([14]; at 38 µM (top of the series)) -2.2% | activity, negative = inhibition ([15]; at 17.2 µM (top of the series)) 6.36% | activity, negative = inhibition ([15]; at 38 µM (top of the series)) -6.64% | Potency [4] > 46 µM and > 20.6 µM | Potency [5] > 46 µM and > 20.6 µM | Potency [6] | Potency [16] | outcome [17] | Potency [18] | Potency [19] | outcome [20] | outcome [21] | outcome [22] | activity change, negative = inhibition ([8]; at 25.7 µM (top of the series)) -1.5% | activity change, negative = inhibition ([8]; at 57.5 µM (top of the series)) -3.4% | Potency [23] | Potency [9] | Potency [1] | Potency [2]
-11.7% and -2.05%: max response [8, 27]

N#CC(C#N)=C(N)/C(C#N)=C/c1ccc2[nH]ccc2c1
inactive: Potency [1] | Potency [2]

C[C@H](N=C(NC#N)Nc1ccncc1)C(C)(C)C
1.19%: max response [8, 27]
-1.85%: max response [8, 28]
15.8 µM (active) and inactive: Potency [3]
inactive: activity change, negative = inhibition ([13]; at 38 µM (top of the series)) -27.9% | activity change, negative = inhibition ([14]; at 17.2 µM (top of the series)) 5.32% | activity change, negative = inhibition ([14]; at 38 µM (top of the series)) 6.54% | activity, negative = inhibition ([15]; at 17.2 µM (top of the series)) -8.19% | activity, negative = inhibition ([15]; at 38 µM (top of the series)) -12.4% | Potency [4] > 46 µM and > 20.6 µM | Potency [5] > 46 µM and > 20.6 µM | Potency [6] | Potency [16] | outcome [17] | Potency [24] | Potency [25] | Potency [26] | outcome [20] | outcome [21] | outcome [22] | activity change, negative = inhibition ([8]; at 25.7 µM (top of the series)) -0.699% | Potency [23] | Potency [9] | Potency [1] | Potency [2]

CCC(=O)NC1Cc2ccccc2C(c2ccccc2)C1 (stereo unspecified)
inactive: Potency [1] | Potency [2]

CC[C@](N)(CCC(=O)O)C(=O)O
15.7%: max response [8, 28]
inactive: Potency [4] > 46 µM | Potency [5] > 46 µM | Potency [6] | activity change, negative = inhibition ([8]; at 57.5 µM (top of the series)) -0.484% | Potency [23] | Potency [9] | Potency [1] | Potency [2]
active: Potency [3] 20 µM
20.6%: max response [8, 27]
